The panel holds about 83,000 compounds, 20% with a hit somewhere; the sample as a whole holds those more often.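 Single-dose data. Exposure time 48 hours. Values below 10 considered active.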 Values without a mark were called inactive. Active and inactive are the calls of the source.
System: RXF 393 renal
Test: NCI-60 one-dose screen, 48 h (100 = growth as untreated, 0 = no growth, -100 = all killed)
Details: 10 µM unless noted

Cc1nn(-c2ccccc2)c(Oc2ccc(Cl)cc2)c1/C=N\N=c1/sc2ccccc2n1C was tested. Which growth did it give?
Its growth is 94.2%.

How did the growth turn out when CC(C)Sc1nc(NNC(N)=S)c(C#N)c(-c2ccc(F)cc2)n1 was run?
Its growth is 101%.

How did the growth turn out when NC(=O)c1ccc[n+](Cc2ccc(Cl)cc2Cl)c1 was run?
Its growth is 118%.

Which growth does the source give for CCCCCCCC/C=C\CCCCCCCCOc1ccccc1CC(=O)NCC[N+](C)(C)C here?
The growth was 16.6%.

With O=C1Nc2ccccc2/C1=C/c1cn(C(=O)c2ccc(Cl)cc2)c2ccccc12 as the compound, how does the growth read?
The growth was 130%.

With O=C1/C(=C\c2cccnc2)SC(=S)N1CCc1ccc(O)cc1 as the compound, how does the growth read?
Its growth is 25.1%.

With COc1ccc(C2C(c3nn[nH]n3)=C(N)Oc3c2ccc2ccccc32)cc1 (stereo not given) as the compound, how does the growth read?
The growth was 76.3%.

Which growth does the source give for COc1ccc(NC(=O)CSc2nnc(-c3cc(-c4ccc(S(N)(=O)=O)cc4)nc4ccccc34)n2-c2ccccc2)cc1 here?
Its growth is 81.9%.

With COc1ccc(-c2csc(C3=C(O)CN(C(C)C)C3=N)n2)cc1OC as the compound, how does the growth read?
Its growth is 83.6%.

How did the growth turn out when Cn1cc(-c2csc(-c3ccccc3)n2)c2cccnc21 was run?
Its growth is -37.4% [100 µM] (active).

With CCN1CCN(c2cc(C)nc(NCc3cc(Nc4ccnc5cc(Cl)ccc45)ccc3F)n2)CC1 as the compound, how does the growth read?
Its growth is 58.5%.

Which growth does the source give for C#CCOc1nc(C)cc(C)c1C#N here?
The growth was 106%.

With Cc1cc(O)c(C2=NN(c3ccc(S(N)(=O)=O)cc3)C(c3ccccc3Cl)C2)cc1Cl (stereo not given) as the compound, how does the growth read?
The growth was -11.7% (active).

How did the growth turn out when N#Cc1c(-c2cccc(Cl)c2)cc(-c2cccc(Cl)c2)[nH]c1=O was run?
The growth was 82.1%.

With N=c1sc(Cc2ccc(Cl)cc2)cn1CC(=O)c1ccc(F)cc1 as the compound, how does the growth read?
The growth was 82.3%.

Source: PubChem BioAssay (NCI)
